Results reported in PubChem BioAssay AID720597 (Broad Institute, 2013).
Results with a measured potency or affinity are listed apart. Active and inactive are the calls of the source.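 The calls were made as follows: active = fitted half-maximal dose no more than twice the top valid tested dose, for compounds that lower signal; inconclusive = fit invalid, or curve flat with activity between -70 and -30; inactive = potency past limit, curve flat within ±30, or signal increasing.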

Target: NAD-dependent protein deacylase sirtuin-5, mitochondrial (Homo sapiens) (UniProt Q9NXA8)
Sequence (Q9NXA8 whole entry, looked up): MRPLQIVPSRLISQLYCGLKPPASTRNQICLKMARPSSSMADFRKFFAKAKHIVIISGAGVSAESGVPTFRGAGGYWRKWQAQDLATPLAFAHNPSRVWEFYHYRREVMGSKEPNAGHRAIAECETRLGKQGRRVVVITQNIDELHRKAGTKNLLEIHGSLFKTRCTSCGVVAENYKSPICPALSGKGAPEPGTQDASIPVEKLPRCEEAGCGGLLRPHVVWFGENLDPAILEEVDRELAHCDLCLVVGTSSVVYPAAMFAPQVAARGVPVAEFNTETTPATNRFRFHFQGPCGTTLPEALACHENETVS
Assay: blockers of sirtuin-5 peptide desuccinylation – biochemical, fluorescence imaging, cherry-pick, set 6, dose response (AID 720597);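 also: lower AMC signal can also come from blocking the trypsin step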
Settings: Purified SirT5, succinyl-peptide-AMC/trypsin fluorescence; series mostly up to 15 µM

outcome, inactive:
C[C@@H]1CN([C@@H](C)CO)C(=O)Cc2cc(NC(=O)Nc3ccc(F)cc3)ccc2O[C@@H]1CN(C)C
CN(C)c1ccc2c(c1)[C@H]1C[C@H](CC(=O)NCc3ccc(Oc4ccccc4)cc3)O[C@H](CO)[C@H]1O2
COc1ccc(NC(=O)N(C)C[C@@H]2Oc3cc(C#CCC(C)C)ccc3S(=O)(=O)N([C@H](C)CO)C[C@@H]2C)cc1
O=C(NC1CCCC1)N1CCCCN2[C@H](C1)[C@H](c1ccc(/C=C/c3ccccc3)cc1)[C@@H]2CO
C[C@@H]1CN([C@@H](C)CO)S(=O)(=O)c2ccc(C3=CCCCC3)cc2O[C@@H]1CN(C)S(=O)(=O)c1ccc(F)cc1
CC(C)CC#Cc1ccc2c(c1)O[C@@H](CN(C)S(=O)(=O)c1cccc(F)c1)[C@@H](C)CN([C@@H](C)CO)S2(=O)=O
C[C@@H]1CCCCO[C@@H](CN(C)S(=O)(=O)c2ccc(F)cc2)[C@H](C)CN([C@@H](C)CO)C(=O)c2cc(NC(=O)Nc3ccc4c(c3)OCO4)ccc2O1
COc1ccc(S(=O)(=O)Nc2ccc3c(c2)CC(=O)N([C@H](C)CO)C[C@H](C)[C@@H](CN(C)CC2CCCCC2)O3)cc1
C[C@@H]1CN([C@H](C)CO)C(=O)c2cccc(NC(=O)NC3CCCCC3)c2O[C@@H]1CN(C)Cc1ccc(Oc2ccccc2)cc1
C[C@@H]1CN([C@@H](C)CO)S(=O)(=O)c2ccc(C#CC(C)(C)O)cc2O[C@@H]1CN(C)Cc1ccc(-c2ccccc2)cc1
C[C@@H]1CN([C@H](C)CO)C(=O)c2c(c3ccccc3n2C)-c2ccccc2CO[C@@H]1CN(C)Cc1cccc2c1OCCCO2
COc1ccc(S(=O)(=O)Nc2ccc3c(c2)C(=O)N([C@@H](C)CO)C[C@H](C)[C@@H](CN(C)Cc2ccc(C(F)(F)F)cc2)OCCCC[C@H](C)O3)cc1
COc1ccc(S(=O)(=O)Nc2ccc3c(c2)C(=O)N([C@@H](C)CO)C[C@H](C)[C@H](CN(C)Cc2ccc(Oc4ccccc4)cc2)O3)cc1
C[C@@H]1CN([C@H](C)CO)S(=O)(=O)c2ccc(C#CC3CC3)cc2O[C@@H]1CN(C)Cc1ccccc1F
C[C@@H]1CN([C@H](C)CO)C(=O)c2cc(NS(=O)(=O)c3ccc(Cl)cc3)ccc2O[C@@H]1CN(C)Cc1ccc(-c2ccccc2)cc1
C[C@@H]1CN([C@@H](C)CO)S(=O)(=O)c2ccc(C#Cc3ccc(F)cc3)cc2O[C@H]1CN(C)C(=O)NC1CCCCC1
CCCNC(=O)N1CC2(C1)[C@H](c1ccccc1)[C@H](CO)N2Cc1cccc(F)c1
COc1ccc(C#Cc2ccc3c(c2)[C@]2(C(=O)N3)[C@H](C(=O)N3CCN(c4ncccn4)CC3)[C@H]3C(=O)O[C@H](c4ccccc4)[C@H](c4ccccc4)N3[C@@H]2c2ccc(OCCO)cc2)cc1
O=C(NCC[C@H]1CC[C@@H](NS(=O)(=O)c2cccc(F)c2)[C@@H](CO)O1)C1CCOCC1
COc1cccc(S(=O)(=O)N(C)C[C@@H]2Oc3cc(C4=CCCC4)ccc3S(=O)(=O)N([C@H](C)CO)C[C@H]2C)c1
CCCC(=O)Nc1ccc2c(c1)OC[C@H](C)N(Cc1ccccc1)C[C@@H](C)[C@H](OC)CN(C)C2=O
O=C(C[C@@H]1CC[C@@H](NC(=O)Nc2cccc(F)c2)[C@H](CO)O1)NCC1CC1
CO[C@@H]1CC[C@@H]2CCN(C)C(=O)C[C@H](c3ccccc3)CN(C)C(=O)c3cccc(C#N)c3OC[C@@H]1O2
CCCC#Cc1ccc2c(c1)O[C@H](CN(C)Cc1ccccc1)[C@@H](C)CN([C@H](C)CO)S2(=O)=O
O=C(NCC[C@H]1CC[C@@H](NC(=O)C2CC2)[C@@H](CO)O1)c1cc(Cl)cc(Cl)c1
C[C@H]1CN([C@@H](C)CO)S(=O)(=O)c2ccc(-c3cncnc3)cc2O[C@H]1CN(C)Cc1ccccn1
COc1ccc(C#Cc2ccc([C@@H]3[C@@H](CO)N4C(=O)CN(C(=O)c5cccnc5)C[C@@H]34)cc2)cc1
C[C@@H]1CCCCO[C@@H](CN(C)C(=O)Nc2ccc(C(F)(F)F)cc2)[C@@H](C)CN([C@H](C)CO)C(=O)c2cc(NS(=O)(=O)c3ccc(Cl)cc3)ccc2O1
